From PubChem BioAssay AID2314 (National Center for Advancing Translational Sciences (NCATS), 2010)
The campaign covered roughly 300,000 compounds. About 37,000 (12%) were called active. The sample holds actives, similar compounds and a random draw of the others, so the mix is not that of the screen. Rule as the data show it: active = max response mostly above about 13% (no sharp cut-off); inactive = mostly below about 14%.

Experiment: Cycloheximide Counterscreen for Small Molecule Inhibitors of Shiga Toxin; also: read at 38.3 µM for the half of the compounds with a filed dose; 0% is about no effect
Details: cell reporter, cycloheximide protein synthesis inhibition counterscreen; active compounds read high

| Compound | max response |
| --- | --- |
| CCOC(CNC(=O)C1CCN(S(=O)(=O)c2ccc3nc4c(c(C(=O)O)c3c2)CC(C)CC4)CC1)OCC (stereo not given) | -3.45% (inactive) |
| O=C(NC(=S)NC1CCS(=O)(=O)C1)c1cccc([N+](=O)[O-])c1 (stereo not given) | -1.9% (inactive) |
| CC(C)(C)C(=O)Nc1ccc(-c2cn3cccnc3n2)cc1 | 28.5% (active) |
| CN(Cc1nc2ccc(F)cc2[nH]1)Cc1nc(CC2CC2)no1 | -0.7% (inactive) |
| Cc1c(CCC(=O)N[C@@H](CC(C)C)C(=O)O)c(=O)oc2c(C)c3oc4c(c3cc12)CCCC4 | -2.26% (inactive) |
| COCCCNC(=S)N1CCCC(c2nc3cc(C)c(C)cc3[nH]2)C1 (stereo not given) | 13.5% (inactive) |
| CN1CCN(NC(=O)c2ccc(S(=O)(=O)N3CCCCCC3)cc2)CC1 | -2.75% (inactive) |
| O=c1c(-c2cccc(Cl)c2)c[nH]n1-c1ccccc1 | 69.9% (active) |
| Cc1ccc(N2C(=O)C3C4C=CC(CC4)C3C2=O)cc1Cl (stereo not given) | 0.718% (inactive) |
| O=C(Nc1ccccc1)c1ccc(NC(=O)c2cccs2)cc1 | -4.38% (inactive) |
| CC(C)N1CCC(N2CCN(Cc3cccnc3)CC2CCO)CC1 (stereo not given) | -0.86% (inactive) |
| Cc1n[nH]c(=S)n1/N=C/c1ccc(Br)o1 | -1.34% (inactive) |
| O=C(CN(c1ccc2c(c1)OCCO2)S(=O)(=O)c1ccccc1)Nc1ccc2c(c1)OCO2 | 11.4% (inactive) |
| Cc1cccc(C)c1NC(=O)N1CC(C)OC(C)C1 (stereo not given) | -0.915% (inactive) |
| Cc1ccccc1CN1CCNC(=O)C1CC(=O)NCCC1=CCCCC1 (stereo not given) | -4.14% (inactive) |
| CC(=O)N1c2ccc(S(=O)(=O)N3CCC(C(=O)NC4CCCCC4C)CC3)cc2CC1C (stereo not given) | 4.46% (inactive) |
| O=C(NCCCN1CCCCCC1)c1ccc(N2CCCC2=O)cc1 | -4.57% (inactive) |
| CCOc1cc(-c2noc(CCCC(=O)NC3CCCCC3)n2)ccc1OC | -3.29% (inactive) |
| CSc1ccccc1OCc1cc(C(=O)N(C)CCc2c(C)n[nH]c2C)no1 | 15.1% (inactive) |
| COc1ccc(C(CNCC(=O)Nc2ccccc2F)N(C)C)cc1 (stereo not given) | -2.53% (inactive) |

| Compound | max response |
| --- | --- |
| CC(=O)c1c(C)[nH]c(C(=O)Nc2cc(S(=O)(=O)N(C)C)ccc2C)c1C | 6.78% (inactive) |
| CCCc1nc(-c2cc3cc(C)ccc3[nH]c2=O)no1 | 2.4% (inactive) |
| CC1(C(=O)O)CCC(C(=O)Nc2ccc(Cl)c(Cl)c2)C1(C)C (stereo not given) | -1.72% (inactive) |
| C/C(=N\N=C(N)N)c1ccc(Cl)cc1 | -3.34% (inactive) |
| COc1ccccc1N1CCN(C(=O)c2cc(-c3ccc(Cl)c(Cl)c3)on2)CC1 | -1.8% (inactive) |
| CCOC(=O)N1CCN(C(=O)c2ccc3c(=O)n(CCc4ccc(OC)c(OC)c4)c(=O)[nH]c3c2)CC1 | 2.53% (inactive) |
| CCOC(=O)CN(C)S(=O)(=O)c1ccc(-c2cc(C(=O)OC)sc2C(F)(F)F)cc1 | 4.79% (inactive) |
| CC(=O)c1c(C)[nH]c(C(=O)COC(=O)c2cccc(S(=O)(=O)N(C)c3ccccc3)c2)c1C | 6.94% (inactive) |
| O=C(Nc1cccc(NC(=O)c2ccc(Br)cc2)c1)c1ccccc1 | 2.45% (inactive) |
| CCc1ccc(NC(=O)C(=O)NNC(=O)c2cccs2)cc1 | 27.8% (active) |
| CCOC(=O)C1=C(C)NC(=O)N(C(C)=O)C1c1ccc(Cl)cc1 (stereo not given) | -4.1% (inactive) |
| COc1ccc(/C=C(\C#N)c2c[nH]c3ccccc23)cc1 | 47.7% (active) |
| CCNc1c(NS(=O)(=O)c2ccc(C3CCCCC3)cc2)c(=O)oc2ccccc12 | -5.65% (inactive) |
| CCOC(=O)c1sc(=NC(=O)c2ccc(Br)cc2)n(C)c1C | 7.25% (inactive) |
| O=C(CN1CCN(c2ccccc2F)CC1)c1ccc2c(c1)OCO2 | 16.8% (active) |
| CC(C)c1ccc(C2C(C(=O)c3ccco3)=C(O)C(=O)N2CC2CCCO2)cc1 (stereo not given) | 10.1% (inactive) |
| Nc1ccc(-c2nnc(-c3ccccc3)o2)cc1 | 51.7% (active) |
| COc1ccccc1NC(=O)C1=C(C)Nc2nnnn2C1c1cccc(Br)c1 (stereo not given) | -5.64% (inactive) |
| O=C(NCCC1=CCCCC1)c1ccc(Cl)c([N+](=O)[O-])c1 | 39.2% (active) |
| Cc1ccc2c(c1)N(CC(=O)N1CCC(C)CC1)C(=O)c1cccnc1O2 | -1.05% (inactive) |

| Compound | max response |
| --- | --- |
| CCCn1nnnc1NCc1ccc(CC)cc1 | 15.5% (inactive) |
| COc1ccccc1NC(=O)c1ccc(N2CC3CC(C2)c2cccc(=O)n2C3)c(NC(=O)c2cccnc2)c1 (stereo not given) | -5.5% (inactive) |
| O=C(CN1C(=O)CSC1=O)N1CCCC(Nc2ccc(F)cc2)C1 (stereo not given) | -1.37% (inactive) |
| CCOCc1nnc(NC(=O)CCC2CCCCC2)s1 | 9.52% (inactive) |
| CS(=O)(=O)Nc1ccc(C2=NN(S(C)(=O)=O)C(c3cccs3)C2)cc1 (stereo not given) | 33.7% (active) |
| O=C(Cc1cccs1)N1CCCC(c2nc(-c3ccc(S(=O)(=O)N4CCCC4)cc3)no2)C1 (stereo not given) | -2.82% (inactive) |
| CC1CC(C)CN(C(=O)CCNC(=O)Cn2cnc3ccccc3c2=O)C1 (stereo not given) | -4.79% (inactive) |
| O=C(c1c(F)cccc1Cl)N1CCN(c2ccccn2)CC1 | -8.36% (inactive) |
| CC(NC(=O)C1CCCN(S(=O)(=O)c2ccc(-n3cnnn3)cc2)C1)c1ccc(F)cc1 (stereo not given) | 1.89% (inactive) |
| COc1ccc(NC(=O)C2C3CCC(O3)C2C(=O)O)cc1OC (stereo not given) | -2.93% (inactive) |
| COc1ccc(C(=O)NC(=S)Nc2ccc(Cl)cn2)cc1OC | -1.11% (inactive) |
| COc1cccc(/C=N/Nc2ncc(C(F)(F)F)cc2Cl)c1O | 12.5% (inactive) |
| Cc1cc(-c2n[nH]c(=S)n2/N=C/c2ccco2)n[nH]1 | 0.979% (inactive) |
| CCOC(=O)c1c(C)[nH]c(C(=O)NCCN2CCOCC2)c1C | -3.76% (inactive) |
| Cc1ccc(F)c(NC(=O)CCOc2ccccc2C)c1 | 6.62% (inactive) |
| CC1=C(C)CC(C(=O)NC(C)CCc2ccccc2)C(C(=O)O)C1 (stereo not given) | 12.4% (inactive) |
| O=C(Nc1nnc(CCc2ccccc2)s1)C1CCCO1 (stereo not given) | 14.8% (active) |
| COC(=O)CCSc1cc([N+](=O)[O-])cc2c1c(C1OCCS1)nn2-c1ccccc1 (stereo not given) | -3.43% (inactive) |
| O=C(O)c1ccccc1C(=O)NC1=NN(c2ccccc2)CC1 | -1.86% (inactive) |
| COc1ccc(N2CCN(C(=O)CNC(=O)c3ccc(Br)o3)CC2)cc1 | -1.81% (inactive) |
